According to PubChem BioAssay (NCI):
“And” between values parts separate entries of the source, which are not always exact repeats. Equal entries are not always repeated. The panel holds about 83,000 compounds, 20% with a hit somewhere; the sample as a whole holds those more often.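 Assay: single dose, 48 h. Readout: percent growth (0 = no net growth; negative = cell death). Active: <10.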 The source made the active and inactive calls.

Tests used:
Test in all cases: NCI-60 one-dose screen, 48 h (100 = growth as untreated, 0 = no growth, -100 = all killed)
Details in all cases: 10 µM unless noted
SR leukemia = tested on: SR leukemia
RPMI-8226 leukemia = tested on: RPMI-8226 leukemia
OVCAR-8 ovarian = tested on: OVCAR-8 ovarian
OVCAR-5 ovarian = tested on: OVCAR-5 ovarian
OVCAR-4 ovarian = tested on: OVCAR-4 ovarian
SK-OV-3 ovarian = tested on: SK-OV-3 ovarian
IGROV1 ovarian = tested on: IGROV1 ovarian
OVCAR-3 ovarian = tested on: OVCAR-3 ovarian
HS 578T breast = tested on: HS 578T breast
NCI/ADR-RES ovarian = tested on: NCI/ADR-RES ovarian

Measured: growth

COc1ccc(C(C)=C(c2ccc(OCCN3CCCCCC3)cc2)c2ccc(OCCN3CCCCCC3)cc2)cc1
inactive: OVCAR-5 ovarian 22.9% | SK-OV-3 ovarian 72.9%
active: SR leukemia -12.1% | RPMI-8226 leukemia -44.9% | OVCAR-8 ovarian 0.8% | OVCAR-4 ovarian -66.7% | IGROV1 ovarian -67.9% | OVCAR-3 ovarian -47.2% | HS 578T breast -52.1% | NCI/ADR-RES ovarian -60%

Cc1ccc(S(=O)(=O)NCCCNc2nccc(-c3[nH]c(-c4ccccc4)nc3-c3ccc(F)c(O)c3)n2)cc1
inactive: SR leukemia 33.8% | RPMI-8226 leukemia 53.7% | OVCAR-8 ovarian 86.7% | OVCAR-5 ovarian 143% | OVCAR-4 ovarian 107% | SK-OV-3 ovarian 117% | IGROV1 ovarian 99% | OVCAR-3 ovarian 132% | HS 578T breast 99.6% | NCI/ADR-RES ovarian 104%

Cc1ccc(-c2cc3nc(C(Cl)Cl)nc(-c4ccc(S(=O)(=O)N(C)C)cc4)n3n2)cc1
inactive: SR leukemia 68.7% | RPMI-8226 leukemia 86.9% | OVCAR-8 ovarian 65.5% | OVCAR-5 ovarian 106% | OVCAR-4 ovarian 94.3% | SK-OV-3 ovarian 101% | IGROV1 ovarian 95% | OVCAR-3 ovarian 108% | HS 578T breast 105% | NCI/ADR-RES ovarian 78.8%

Cc1csc(/N=C(N)/N=C(\N)c2cccnc2)n1
inactive: SR leukemia 45.7% | RPMI-8226 leukemia 86.1% | OVCAR-8 ovarian 89.7% | OVCAR-5 ovarian 92.5% | OVCAR-4 ovarian 98.9% | SK-OV-3 ovarian 77.8% | IGROV1 ovarian 67.9% | OVCAR-3 ovarian 66.7% | HS 578T breast 78.8% | NCI/ADR-RES ovarian 48.4%

CCCCCC[n+]1ccc(SCC(=O)n2ccc3ccccc32)c2ccccc21
inactive: SR leukemia 56.6% | RPMI-8226 leukemia 49.6% | OVCAR-8 ovarian 92.1% | OVCAR-5 ovarian 98.4% | OVCAR-4 ovarian 58.6% | SK-OV-3 ovarian 89.9% | IGROV1 ovarian 74.1% | OVCAR-3 ovarian 84.7% | HS 578T breast 97.6% | NCI/ADR-RES ovarian 103%

O=C(Nc1ccccc1)Nc1nc2ccc([N+](=O)[O-])cc2[nH]1
inactive: SR leukemia 70.4% | RPMI-8226 leukemia 46.1% | OVCAR-8 ovarian 66.9% | OVCAR-5 ovarian 75.2% | OVCAR-4 ovarian 23.5% | SK-OV-3 ovarian 73.4% | IGROV1 ovarian 45.9% | OVCAR-3 ovarian 38.3% | HS 578T breast 75.5% | NCI/ADR-RES ovarian 69.1%

COc1cc(-c2nc(-c3ccccc3)[nH]c2-c2ccnc(NCCCNS(=O)(=O)c3ccc(C(F)(F)F)cc3)n2)ccc1Cl
inactive: RPMI-8226 leukemia 12.5% and 31.6% | OVCAR-8 ovarian 53.2% and 40.2% | OVCAR-5 ovarian 103% and 84.4% | OVCAR-4 ovarian 41.6% and 39.1% | SK-OV-3 ovarian 99.5% and 55.1% | IGROV1 ovarian 59.6% and 51.8% | OVCAR-3 ovarian 33.6% and 39.6% | HS 578T breast 58.8% and 71.9% | NCI/ADR-RES ovarian 13.8% and 32.4%
9.32% (active) and 35.8% (inactive): SR leukemia

CC(Nc1ncnc2ccc(-c3cnc4cnccn34)cc12)c1ccccc1 (stereo not given)
active: IGROV1 ovarian 5.93%
inactive: SR leukemia 38.9% | RPMI-8226 leukemia 46.6% | OVCAR-8 ovarian 59.7% | OVCAR-5 ovarian 68.2% | OVCAR-4 ovarian 41.4% | SK-OV-3 ovarian 60.6% | OVCAR-3 ovarian 67.5% | HS 578T breast 63.1% | NCI/ADR-RES ovarian 52.6%

COC(=O)c1cccc(NC2=C(Cl)C(=O)C(C)=C(C)C2=O)c1
active: OVCAR-4 ovarian -36.7%
inactive: SR leukemia 30% | RPMI-8226 leukemia 58.3% | OVCAR-8 ovarian 99.4% | OVCAR-5 ovarian 101% | SK-OV-3 ovarian 106% | IGROV1 ovarian 56.2% | OVCAR-3 ovarian 94.2% | HS 578T breast 88.1% | NCI/ADR-RES ovarian 98.2%

Cn1cc(-c2nnc(N)nc2-c2c[nH]c3ccc(Br)cc23)c2cc(Br)ccc21
inactive: SR leukemia 78.4% | RPMI-8226 leukemia 109% | OVCAR-8 ovarian 104% | OVCAR-5 ovarian 120% | OVCAR-4 ovarian 98.6% | SK-OV-3 ovarian 111% | IGROV1 ovarian 107% | OVCAR-3 ovarian 108% | HS 578T breast 91.4% | NCI/ADR-RES ovarian 110%

COC(=O)CCSC1=C(C)C(=O)c2ccccc2C1=O
inactive: SR leukemia 71% | RPMI-8226 leukemia 45.3% | OVCAR-8 ovarian 85.8% | OVCAR-5 ovarian 104% | OVCAR-4 ovarian 75.6% | SK-OV-3 ovarian 97.7% | IGROV1 ovarian 80.8% | OVCAR-3 ovarian 69% | HS 578T breast 91.8% | NCI/ADR-RES ovarian 83.5%

Cc1ccc(C(=O)Nc2ccc(CNCCN3CCOCC3)c(C(F)(F)F)c2)cc1C#Cc1cnc2cccnn12
active: SR leukemia -15.7% | RPMI-8226 leukemia -12.8% | HS 578T breast -13.3% | NCI/ADR-RES ovarian 5.66%
inactive: OVCAR-8 ovarian 13.3% | OVCAR-5 ovarian 33.5% | OVCAR-4 ovarian 25.1% | SK-OV-3 ovarian 57.7% | IGROV1 ovarian 10.6% | OVCAR-3 ovarian 21.6%

CCCNNC(=O)c1ccc(-c2ccc(NC(=O)CCCCCCC(=O)N[C@H](C(=O)N3C[C@H](O)C[C@H]3C(=O)N[C@@H](C)c3ccc(-c4scnc4C)cc3)C(C)(C)C)cc2)cc1
inactive: SR leukemia 17.9% | OVCAR-8 ovarian 32.7% | OVCAR-5 ovarian 27.3% | OVCAR-4 ovarian 53.6% | SK-OV-3 ovarian 18.5% | IGROV1 ovarian 25.5% | OVCAR-3 ovarian 30.2% | HS 578T breast 30.3% | NCI/ADR-RES ovarian 96.7%
active: RPMI-8226 leukemia 2.23%

Cn1c(SCC(=O)c2ccc(Br)cc2)nc2ccccc2c1=O
inactive: SR leukemia 89.6% | RPMI-8226 leukemia 77.7% | OVCAR-8 ovarian 96.8% | OVCAR-5 ovarian 106% | OVCAR-4 ovarian 81.8% | SK-OV-3 ovarian 98.9% | IGROV1 ovarian 90.5% | OVCAR-3 ovarian 102% | HS 578T breast 102% | NCI/ADR-RES ovarian 96.5%

CSc1ccc(/C(=N/N=C(N)N)c2ccc(F)cc2)cc1
inactive: OVCAR-8 ovarian 11.9% | OVCAR-5 ovarian 43.9% | OVCAR-4 ovarian 57% | SK-OV-3 ovarian 45.3% | IGROV1 ovarian 39.9% | OVCAR-3 ovarian 27.5%
active: SR leukemia -13.8% | RPMI-8226 leukemia 5.69% | HS 578T breast -1.22% | NCI/ADR-RES ovarian 4.1%

COc1ccc2c(c1)c(-c1nnc(N)nc1-c1c[nH]c3ccc(F)cc13)cn2C
active: OVCAR-3 ovarian 3.98%
inactive: SR leukemia 12.5% | RPMI-8226 leukemia 28.2% | OVCAR-8 ovarian 59.5% | OVCAR-5 ovarian 84.2% | OVCAR-4 ovarian 86.3% | SK-OV-3 ovarian 80.7% | IGROV1 ovarian 45.7% | HS 578T breast 49.8% | NCI/ADR-RES ovarian 75.2%

Clc1ccc2[nH]cc(-c3cncn3CCc3ccc4c(c3)OCO4)c2c1
inactive: SR leukemia 62.1% | RPMI-8226 leukemia 42.5% | OVCAR-8 ovarian 76% | OVCAR-5 ovarian 76.2% | OVCAR-4 ovarian 33% | SK-OV-3 ovarian 81% | IGROV1 ovarian 76.8% | OVCAR-3 ovarian 67.6% | HS 578T breast 69.7% | NCI/ADR-RES ovarian 78.6%

Cc1ccc2c(n1)C(=O)C(Cl)=C(Nc1ccc(C(F)(F)F)cc1)C2=O
active: RPMI-8226 leukemia -8.81% | OVCAR-4 ovarian -96.4% | IGROV1 ovarian -58.2% | OVCAR-3 ovarian -48.6%
inactive: SR leukemia 10.5% | OVCAR-8 ovarian 39.3% | OVCAR-5 ovarian 110% | SK-OV-3 ovarian 82.2% | HS 578T breast 94.1% | NCI/ADR-RES ovarian 87.6%

N#Cc1c(-c2cccs2)cc(-c2cnccn2)nc1SCC(=O)N/N=C/c1ccccc1
inactive: SR leukemia 55.9% | OVCAR-8 ovarian 43.4% | OVCAR-5 ovarian 87.2% | SK-OV-3 ovarian 106% | IGROV1 ovarian 61.9% | OVCAR-3 ovarian 27.7% | HS 578T breast 40.7% | NCI/ADR-RES ovarian 37%
active: RPMI-8226 leukemia -23.7% | OVCAR-4 ovarian 3.09%

Cc1ccc2c(n1)C(=O)C(Cl)=C(Nc1ccccc1C(=O)OC(C)(C)C)C2=O
inactive: OVCAR-8 ovarian 66.8% | OVCAR-5 ovarian 139% | SK-OV-3 ovarian 105% | IGROV1 ovarian 59.6% | HS 578T breast 84.1% | NCI/ADR-RES ovarian 64.2%
active: SR leukemia -30.8% | RPMI-8226 leukemia -31.8% | OVCAR-4 ovarian -45.3% | OVCAR-3 ovarian -63.6%

NC1=NC2(CCCC2)N(c2ccc(S(=O)(=O)Nc3nccs3)cc2)C(N)=N1
inactive: SR leukemia 98.2% | RPMI-8226 leukemia 94.1% | OVCAR-8 ovarian 105% | OVCAR-5 ovarian 101% | OVCAR-4 ovarian 110% | SK-OV-3 ovarian 114% | IGROV1 ovarian 103% | OVCAR-3 ovarian 116% | HS 578T breast 109% | NCI/ADR-RES ovarian 100%

N#Cc1c(-c2cccs2)cc(-c2cnccn2)nc1SCC(=O)N/N=C/c1ccc(Cl)cc1
inactive: SR leukemia 87.1% | RPMI-8226 leukemia 97.6% | OVCAR-8 ovarian 104% | OVCAR-5 ovarian 112% | OVCAR-4 ovarian 105% | SK-OV-3 ovarian 114% | IGROV1 ovarian 109% | OVCAR-3 ovarian 117% | HS 578T breast 103% | NCI/ADR-RES ovarian 102%
